A selection: hits, their analogues and other compounds. The true share with any hit is near 6.2%.
FMDV antiviral – blocks foot and mouth disease virus. FMDV antiviral cell-based qHTS. Potency, µM (titrated, usually from 57.9 µM), inactives show at the top dose activity change, negative = inhibition, actives largely listed as inhibitors. 1.2% of 410,000 active. AID 1159524; calls by dose curve; tested in HEK293T cells; further: read-out not given here; potency means the concentration at half of the fitted maximal effect; nearly all actives have a fitted effect of over 45% in size
HCMV inh – human cytomegalovirus inhibition. HFF cells, HCMV-luciferase reporter, 72 h; active compounds read low. activity change, negative = inhibition, % at 57.5 µM. 4.5% of 410,000 active. AID 1259415; in the data active means activity change below about -60%; inconclusive means no clear call, values can overlap the other calls; inactive means above about -39%
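Compounds were evaluated in HFFs infected with an HCMV luciferase reporter virus (MOI 1 PFU/cell). Luciferase in lysates collected 72 h post infection served as the replication measure.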
Lassa entry inh – blocks Lassa virus binding to or entry into cells. Potency, µM (highest dose often 37.9 µM), without a hit: top-dose activity change, negative = inhibition, hits mostly inhibitors. Lassa virus pseudotype entry inhibition, cell reporter. 1.2% of 300,000 active. AID 540256; calls by dose curve; tested in HEK293 cells; further: potency means the concentration at half of the fitted maximal effect; nearly all actives have a fitted effect of over 50% in size
Marburg entry inh – Marburg virus entry inhibition. Marburg virus pseudotyped entry inhibition, cell reporter. 1.8% of 300,000 active. Potency, µM (top dose mostly 37.8 µM), for the others: at the highest dose activity change, negative = inhibition, usual class: inhibitors; calls by dose curve; tested in HEK293 cells; further: potency means the concentration at half of the fitted maximal effect
* marks the source's active call; other numbers are inactive results; u = inconclusive; x = no result given; ! = not confirmed by another sample; [ ] = remark or other dose. On the % scale 0 is the no-effect control and ±100 the full control effect.

SMILES | FMDV antiviral | HCMV inh | Lassa entry inh | Marburg entry inh
COCCN(C(=O)CSc1nnc(C)n1Cc1ccccc1)c1c(N)n(Cc2ccccc2)c(=O)[nH]c1=O | 3.3% | x | 1.2% | u
Cc1ccnc2c1ccc1cccnc12 | -7.5% | -98.0* | u | u
CN(c1ccc(OCC(=O)N2CCN(c3ccc(F)cc3)CC2)cc1)S(=O)(=O)c1cccs1 | -23.5% | -38.0 | u | 8.91µM*
Cc1ccc(Cn2c(=N)n(CC(=O)c3ccccc3)c3ccccc32)cc1 | -39.3% | -83.0* | x | x
Cn1c(Cc2ccccc2)nnc1SCc1cc(=O)n2ccsc2n1 | 17.7% | -62.6* | 10.0% | 0.6%[46.1 µM]
Cc1ccc2nc(NC(=O)c3nc(SCc4ccccc4C)ncc3Cl)sc2c1 | 6.2% | -2.4 | 11.5%[46.1 µM] | 1.0%[46.1 µM]
C=CCOc1ccccc1CN1CCC(C(=O)Nc2cccc(-c3ccn[nH]3)c2)CC1 | -20.1% | -63.7* | x | x
O=Cc1cnc(N2CCN(Cc3ccccc3)CC2)s1 | -13.3% | -63.5* | -14.7%[46.1 µM] | 12.2%[46.1 µM]
COc1ccccc1N1CCN(C(=O)c2ccc(CS(=O)c3ccccc3C)o2)CC1 (stereo unspecified) | u | -7.3 | u | u
Oc1ccccc1CNc1ccc(Br)cn1 | 0.0% | -105.3* | u | u
CC(C)C1(C)C(=O)N=C2C3=C(CCCC3)C(=O)N21 (stereo unspecified) | x | x | x | 16.7%[46.1 µM]
CO/N=C/NC(=O)N1OC[C@@H]2COc3ccc4ccccc4c3[C@@H]21 | -10.0% | 1.5 | 9.1% | -10.1%
Cc1cc(/C=N/NC(N)=S)c(C)n1-c1cccc(Cl)c1 | -10.5% | -64.7* | u | u
CC(C)c1nc(N2CCN(C(=O)c3ccccc3)CC2)c(C#N)c2c1COC(C)(C)C2 | -25.5% | -4.9 | u | 11.6µM*
CCOC(=O)c1c(NC(=O)C(NCCN(C)C)c2ccccc2)sc2c1CCCC2 (stereo unspecified) | -16.1% | -26.1 | 11.2µM* | u
O=C1CCC(=O)N1c1ccccc1-c1ccccc1 | -14.1% | 34.5 | u | -3.1%
CC(C)Oc1ccccc1C1CC(=O)Nc2cc3c(cc21)OCO3 (stereo unspecified) | u | -100.9* | u | 6.51µM*
CC(=O)Nc1ccc2cc3ccc(NC(C)=O)cc3nc2c1 | 56.9% | -98.3* | x | x
O=C(c1ccccc1O)N1N=C(C(F)(F)F)CC1(O)c1ccc([N+](=O)[O-])cc1 (stereo unspecified) | -19.1% | -101.6* | x | x
COCCCN1C(=O)C(O)=C(C(=O)c2ccco2)[C@H]1c1ccc(Br)cc1 | x | x | x | -1.2%
O=C(Cc1ccc(-c2ccccc2)cc1)NCCS(=O)(=O)N1CCN(c2ccc(F)cc2)CC1 | 3.3% | u | -9.1%[46.1 µM] | x
CCOc1ccc(/C=N/OCC(=O)Nc2ccc(OCc3ccccc3)cc2)cc1OC | 6.9% | 17.0 | -0.7% | u
CC(C)(C)c1ccc(C(=O)Nc2ccc(C(=O)OCc3cc(=O)n4ccsc4n3)cc2)cc1 | 14.1µM* | 12.9 | -29.4%[46.1 µM] | x
COc1ccc(N2CCN(CCCNC(=O)c3nnc(Cc4ccccc4Cl)o3)CC2)cc1 | 0.0% | -28.3 | -17.4%[46.1 µM] | u
N/C(=N\OC(=O)c1ccc(Cl)cc1Cl)c1ccncc1 | 62.4% | 50.2 | x | x
SMILES | FMDV antiviral | HCMV inh | Lassa entry inh | Marburg entry inh
Cn1nnnc1Sc1ncnc2scc(-c3cc4ccccc4o3)c12 | 17.8µM* | -99.7* | x | x
COc1ccc2cc(CN(Cc3ccco3)Cc3nnnn3C3CCCCC3)c(=O)[nH]c2c1 | -14.5% | -84.0* | u | u
CCOC(=O)c1c(CSc2ccc(CC)cc2)oc2ccc(O)c(CN(C)C)c12 | u | -81.9* | u | 4.47µM*
CO[C@H]1[C@H](NC(=O)c2ccco2)c2ccccc2C12CCN(Cc1cnn(-c3ccccc3)c1)CC2 | 16.8% | x | x | x
COc1ccc(-c2cccc3c2OC(CNC(=O)c2ccccc2-n2cccn2)C3)nn1 (stereo unspecified) | -1.7% | x | x | x
COc1ccc(N2C(c3ccsc3)=Cc3cc4c(cc3C2c2c[nH]c3ccccc23)OCO4)cc1 (stereo unspecified) | -4.5% | -95.1* | x | x
CCCn1c(=O)c2sccc2n2c(CCCC(=O)Nc3ccc(Oc4ccccc4)cc3)nnc12 | -21.3% | -60.9* | -24.5%[46.1 µM] | x
Cc1[nH]c2ccc3ccccc3c2c(=O)c1C/C=C/Cl | -2.9% | -89.1* | 19.7% | -14.1%
Cc1cccc(NC(=O)c2ccc(Cl)c(S(=O)(=O)N3CCc4ccccc43)c2)n1 | u | -64.9* | x | x
O=C(Cc1cccs1)N1CCN(c2nc(-c3ccc(Cl)cc3)cs2)CC1 | u | -108.1* | -25.1% | u
CC(C)(C)NC(=O)C(c1cc2ccccc2o1)n1c(=O)c(-c2ccccc2)nc2ccccc21 (stereo unspecified) | -3.2% | -3.7 | x | x
CCOC(=O)[C@H]1[C@H]2COc3ccc(OC)cc3[C@@H]2N2C(=O)c3ccccc3NC(=O)[C@@]12C | -4.3% | -80.0* | x | x
CN(C)CCC1Sc2ccccc2Oc2ccccc21 (stereo unspecified) | -8.1% | -14.4 | -52.3% | u
Cc1ccc(S(=O)(=O)N2CCOCC2)cc1C(=O)N1CCN(c2ccc(C(F)(F)F)cn2)CC1 | u | -76.3* | u | u
Cc1cc(C)n2c(Nc3ccc4c(c3)OCCO4)c(-c3ccc(F)cc3)nc2n1 | 21.1% | 73.6 | x | x
CCOCCn1c(=NC(=O)c2ccc(S(=O)(=O)N3CCOCC3)cc2)sc2cc(S(N)(=O)=O)ccc21 | -24.3% | -62.6* | 17.4%[46.1 µM] | -0.1%[46.1 µM]
COc1ccccc1-n1cc(C(=O)NCCN2Cc3ccccc3OC(c3ccsc3)C2)cn1 (stereo unspecified) | -9.3% | x | x | x
CC(C)OCCCNC(=O)CCCN1C(=O)CCn2nc(-c3cccn3C)cc21 | -3.3% | 10.2 | -2.1%[46.1 µM] | x
CNC(=O)OCc1nc(SSC(C)(C)C)n(C)c1COC(=O)NC | 35.5µM* | -75.9* | u | u
O=C(Nc1cccc(-c2nc3cccnc3s2)c1)c1cccc(Br)c1 | -13.3% | -66.6* | -12.9%[46.1 µM] | 2.7%[46.1 µM]
CCOC(=O)c1c(NC(=O)CC)sc2c1CCN(Cc1ccccc1)C2 | -27.8% | -1.0 | x | x
O=C(C[C@H]1C(=O)N(Cc2ccccc2)C[C@@H]1c1ccc(Br)cc1)Nc1ccc(Br)cc1 | 50.8% | -11.0 | x | x
COCCn1c(C)cc(O)c(C(c2ccc(OC)cc2)N2CCCCC2)c1=O (stereo unspecified) | -14.8% | -10.1 | u | x
COc1ccc2c(c1)[C@@H](NCc1ccccn1)[C@H](C)[C@@H](c1ccccc1)N2C(=O)NC(C)C | x | 18.9 | x | x
O=C1N[C@@H](Cc2ccccc2)C(=O)N2[C@H]1CSCCS2(=O)=O | x | 0.6 | -20.4%[46.1 µM] | x
SMILES | FMDV antiviral | HCMV inh | Lassa entry inh | Marburg entry inh
O=C(Cn1c(-c2ccccc2)c[n+]2ccsc12)c1ccc([N+](=O)[O-])cc1 | 0.1% | -99.5* | -17.1% | u
Cn1c(C(=O)N2CCCC(C(=O)NCCCc3ccccc3)C2)cc2sccc21 (stereo unspecified) | u | -8.2 | -12.3% | u
CCCC(=O)Nc1nc2ccc(OC)cc2s1 | 46.7% | -40.0 | x | x
OC(COC(c1ccc(F)cc1)c1ccc(F)cc1)CN1CCc2ccccc2C1 (stereo unspecified) | -21.0% | -61.2* | -22.2% | u
O=C1NC(=O)c2cc(NC(=O)c3cccc4ccccc34)ccc21 | 3.9% | -84.9* | x | x
Cc1ccc(-n2c(-c3ccc(Br)cc3)c[n+]3c2CCc2ccc4cccnc4c2-3)cc1 | 1.12µM* | -104.1* | 6.51µM* | 2.31µM*!

Screens from PubChem BioAssay.
